In the supplement of paper PMC3334620:
The full ranking holds about 33,000 sequences; the median of “E-score (-0.5 to 0.5)” is about -0.036, and the highest 2% start at about 0.37. Shown is part of a subset that was picked to be rich in the highest values.

These sequences were tested against T1, Yer064c (UniProt P40041) (assay: PBM E-score (8-mer binding enrichment) (E-score (-0.5 to 0.5)); higher = stronger / more preferred TF binding). Conditions: protein concentration: 200 nM; construct: GST-full length.
T1 sequence: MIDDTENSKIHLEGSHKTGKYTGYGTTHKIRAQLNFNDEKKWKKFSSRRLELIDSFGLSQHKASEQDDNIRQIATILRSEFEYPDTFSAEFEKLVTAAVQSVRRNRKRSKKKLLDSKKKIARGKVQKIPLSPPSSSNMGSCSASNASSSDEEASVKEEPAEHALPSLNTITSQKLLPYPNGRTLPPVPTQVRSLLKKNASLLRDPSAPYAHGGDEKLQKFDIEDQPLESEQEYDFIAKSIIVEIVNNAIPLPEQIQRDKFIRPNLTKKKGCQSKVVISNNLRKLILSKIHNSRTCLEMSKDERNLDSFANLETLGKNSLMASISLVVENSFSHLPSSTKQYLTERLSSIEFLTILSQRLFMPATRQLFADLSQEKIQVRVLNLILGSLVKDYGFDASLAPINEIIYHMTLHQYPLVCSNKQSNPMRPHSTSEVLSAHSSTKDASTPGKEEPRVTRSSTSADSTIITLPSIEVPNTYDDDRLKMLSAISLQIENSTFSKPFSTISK
Procedure, shortened: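 Full-length yeast transcription factors or their DNA-binding domains, GST-tagged and expressed with PURExpress, were applied at about 100-200 nM to universal all-10-mer Agilent arrays. These arrays had been made double-stranded by primer extension on fresh or once-stripped slides. Detection used fluorescent anti-GST, normalisation used masliner, and E-scores for ungapped eight-base words pooled with reverse complements came from the Universal PBM Analysis Suite.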

Row | Sequence | PBM E-score
1 | TAATCAAA | 0.315
2 | GAGATAGA | -0.206
3 | CACCCATC | 0.102
4 | AGACTCCC | 0.32
5 | AACTATAC | 0.172
6 | CAGGGGCC | -0.269
7 | GTGGTTAA | 0.222
8 | CGTGACGA | 0.0595
9 | ACGATACT | -0.155
10 | ACAAGTCA | 0.374
11 | GCGAACGC | -0.058
12 | CTTTAATC | 0.29
13 | AGATGTCG | -0.0862
14 | CCGTAGGC | -0.119
15 | AAGTCGGT | 0.0145
16 | CCGTACAG | -0.123
17 | AGCTGACC | -0.078
18 | AAAACGGT | -0.155
19 | CAACAGGG | -0.202
20 | CAAGAGTA | 0.106
21 | ATAGAGTC | 0.371
22 | AGAGTCGC | 0.396
23 | CTCTGTCC | -0.14
24 | CGGAGTCA | 0.477
25 | AGAGTCAG | 0.457
26 | CATCTACG | 0.104

Row | Sequence | PBM E-score
27 | GAGTCCTA | 0.399
28 | GCATTTCC | -0.0262
29 | AGTAGTCG | 0.381
30 | CCTCAGTC | 0.326
31 | ATGACCGG | -0.128
32 | AGTCGCTC | 0.382
33 | CGTCTCCC | -0.223
34 | AGCATGAT | 0.26
35 | AATCAGCG | 0.344
36 | AGTTAGCC | 0.127
37 | CACTACAC | -0.0592
38 | GGCGGCCC | -0.0657
39 | TGAAGTCA | 0.445
40 | GTAATCAA | 0.325
41 | ATGGCTCG | 0.237
42 | TGACTCAA | 0.492
43 | CCGTCTCA | 0.0264
44 | ACGGAGCG | -0.0547
45 | AGTCATCC | 0.49
46 | GGTCTTAC | 0.131
47 | GTTCAAGA | 0.0547
48 | CGACTATC | 0.359
49 | ACTCATGA | 0.402
50 | AGCGAGTC | 0.405
51 | CCGACTTC | -0.0761
52 | TACTAGCA | 0.0217

Row | Sequence | PBM E-score
53 | ATGACTTG | 0.435
54 | ATGTCTCA | 0.414
55 | GAAGTCAA | 0.357
56 | AGAATCAC | 0.374
57 | ATTGATTC | 0.301
58 | ATCATCGA | 0.31
59 | AGGATGAT | 0.281
60 | CGACTCCA | 0.378
61 | CCCGGACC | -0.189
62 | CGTCATAA | -0.00764
63 | ACCCCTAA | -0.0884
64 | GCCCTAGA | -0.316
65 | CAGTAGTC | 0.403
66 | GACAGTTA | -0.103
67 | ACGTGACT | 0.468
68 | AATGGACC | 0.0237
69 | AACCACCT | 0.0325
70 | CAAATTTG | 0.13
71 | CGAATCAG | 0.384
72 | AATCAACG | 0.308
73 | GATGAATA | 0.176
74 | GAGCCATC | 0.342
75 | TCGACCCA | 0.0521
76 | GAAGTTAC | 0.0811
77 | GCGATCCA | -0.145
78 | GCCATTCA | -0.0419

Row | Sequence | PBM E-score
79 | TAATGGCA | -0.172
80 | TGCTGAAA | -0.0596
81 | CCGGTTAA | -0.0828
82 | ATTGACGA | 0.188
83 | CCGAATCC | -0.186
84 | GGTGACGA | -0.0961
85 | ACGACTCT | 0.404
86 | CTAGAAAC | 0.0516
87 | ACTCACAC | 0.364
88 | AGTACCAC | 0.0908
89 | CCTGGAAG | -0.1
90 | CTAGAGTC | 0.366
91 | GACTTATC | 0.307
92 | CGGGAGTC | 0.413
93 | CCAGCACC | -0.231
94 | TATAATAA | 0.115
95 | ATTGGGAC | 0.0416
96 | AGTAAGTC | 0.354
97 | GACCTGTA | -0.193
98 | AAGACTTC | 0.241
99 | ATTAGTGG | 0.11
100 | AATTGACG | -0.178
101 | AATCAGCT | 0.389
102 | CCGGATTA | -0.0124
103 | AGTGAGTG | 0.0771
104 | GTGAATCA | 0.48

Row | Sequence | PBM E-score
105 | CCCCTGAC | 0.173
106 | CCTTTCTA | -0.251
107 | AGTGTCAT | 0.0731
108 | CATATTGG | -0.027
109 | CAGTCAGG | 0.333
110 | GACTCAGC | 0.457
111 | GAGGACTA | 0.369
112 | AGAGCTGA | 0.0408
113 | ATAGTCCA | 0.213
114 | AAGCATAT | 0.0236
115 | AAACACTG | 0.0608
116 | AGTGATAA | -0.0496
117 | TGGTAGAA | -0.0551
118 | GACTACTC | 0.427
119 | AGTGATTA | 0.4
120 | ACGGCCGC | -0.0196
121 | AACTAGTC | 0.355
122 | TAAAGTAA | 0.049
123 | TAGACTAA | 0.3
124 | ACGATCCG | -0.0916
125 | AAATTTCC | -0.0423
126 | CACTACGA | 0.0996
127 | TAAAGTCA | 0.413
128 | GATCACTA | 0.135
129 | ATTTGGCG | -0.116
130 | AGAAGTCA | 0.43

Row | Sequence | PBM E-score
131 | CGAGTCTA | 0.132
132 | GAAGTGCC | -0.336
133 | CAGTAAAA | -0.0284
134 | CAAGACTG | 0.175
135 | CGTACGTC | -0.241
136 | GACGGTAA | -0.284
137 | ATTCGAAG | 0.15
138 | AATCAAGG | 0.245
139 | AACGTGGG | -0.189
140 | CTCACTCC | 0.0635
141 | CTGGCATA | -0.0817
142 | ACTGACCC | 0.0295
143 | CCTTGGTA | 0.00702
144 | CTGAGTTC | 0.104
145 | ATAGTCCG | 0.316
146 | ATTCATTG | 0.214
147 | AGACTAAA | 0.398
148 | AATCAACT | 0.314
149 | CGGGTGCC | -0.315
150 | GAATCTCA | 0.101
151 | GTTCTATA | -0.0345
152 | ATAGGACG | -0.178
153 | AATCACAC | 0.39
154 | ATCGAGAT | -0.151
155 | ATAGTCCC | 0.148
156 | ACTCATTG | 0.382

Row | Sequence | PBM E-score
157 | GGTGTCGA | 0.046
158 | CATTCACG | 0.0972
159 | CGATTTAA | 0.188
160 | ATGGAGTG | -0.143
161 | ATCCTCGC | -0.043
162 | CATCAGGA | -0.0161
163 | CTACTCAA | 0.162
164 | GGCAGTGA | 0.0347
165 | TCTCGAAA | 0.0754
166 | AACAGCAG | -0.26
167 | ATTTTCAG | -0.135
168 | AATCATGG | 0.42
169 | GAGTCTCC | 0.419
170 | GAGACACA | 0.288
171 | TACTTATA | 0.116
172 | AGTTCATG | 0.215
173 | AGGATTAA | 0.253
174 | CGTGGACA | -0.323
175 | CCCTACGA | 0.0187
176 | GACCGAAC | -0.059
177 | CAGTAGTA | 0.111
178 | AGCTTGGC | -0.115
179 | GAGACTCA | 0.467
180 | CACTAATC | 0.191
181 | AGGACTTA | 0.234
182 | GTACCGAC | -0.057

Row | Sequence | PBM E-score
183 | ATTGACTG | 0.275
184 | CTTGAGAA | 0.136
185 | AGGATTCG | -0.0455
186 | GTAAGGTA | 0.00781
187 | TCGACTCA | 0.435
188 | CCTTAGTC | 0.41
189 | AACTCTCG | -0.105
190 | ATAGTAAT | 0.291
191 | CACGACAC | -0.043
192 | AATCATCG | 0.439
193 | AGCGAATA | 0.0298
194 | CCTGGGAC | -0.363
195 | CCGGACTA | 0.103
196 | TCTACTCA | 0.202
197 | CTGATTCC | 0.301
198 | CCAGTCAC | 0.313
199 | CCACTCTA | 0.0684
200 | GGGAGTAA | 0.00383
201 | CGGTCACA | -0.132
202 | CCTTGGAA | -0.185
203 | GCCAAAAA | 0.0564
204 | ATCGTCAT | 0.0309
205 | GAGGACAA | -0.195
206 | GGTGGCTA | 0.181
207 | ATCGGAGC | -0.0582
208 | CCTTCGTA | -0.15

Row | Sequence | PBM E-score
209 | ACAAGTCT | 0.0793
210 | GTAAGTCA | 0.448
211 | CGAGTCAG | 0.46
212 | ATAGTCTG | 0.177
213 | AACTAATC | 0.15
214 | TAATCATA | 0.457
215 | ACGGCTAT | -0.24
216 | ACGAATCT | 0.123
217 | CTCCTCGA | 0.0215
218 | CGAGTCAA | 0.444
219 | CCACCCCA | -0.0763
220 | AGCGACCA | -0.173
221 | AATGTGTA | 0.222
222 | GATGTGGA | 0.0614
223 | ACAAGACA | -0.114
224 | GGGTTTCA | -0.23
225 | GGGCAAGA | -0.0907
226 | GACTCAAA | 0.48
227 | GCTACTAA | -0.101
228 | TATTCAAA | 0.135
229 | GCTCATAC | -0.0113
230 | AGAACACA | 0.0627
